What all share (assay): DAPPL (digital affinity profiling via proximity ligation, sequencing); 10 mM Tris-HCl pH 7.5, 50 mM NaCl, 1 mM DTT, 4% glycerol, room temperature, 30 min; GST-TFs on glutathione beads, 16-mer random dsDNA library, 0.1% formaldehyde crosslink after washing; high values mean tight binding
Assay [1] has as its target ETV5 (Homo sapiens, UniProt P41161 1-510). The settings on record: protein: recombinant; tags: N-terminal GST; dsDNA, one strand shown. The gist of the method: (§1)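 Binding signal is given per hexamer as its read frequency for a factor divided by its frequency in the tag-only sample. GST-fused human transcription factors were expressed in yeast, captured on glutathione beads, barcoded with DNA and pooled with that sample, then incubated with 200 nmole of a 16-mer random double-stranded DNA library in Tris/NaCl/DTT/glycerol buffer for 30 min at room temperature. The pools were then washed, crosslinked, proximity-ligated, amplified by PCR and sequenced on an Illumina NextSeq500.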

For assay [2], the target named is HSF1 (Homo sapiens, UniProt Q00613 1-529). The following applies: protein: recombinant; tags: N-terminal GST; chain copies: 3; dsDNA, one strand shown. The procedure, abridged:
as §1

For assay [3], the target named is ELF4 (Homo sapiens, UniProt Q99607 1-663). The settings on record: protein: recombinant; tags: N-terminal GST; dsDNA, one strand shown. The gist of the method: as §1
ELF4, sequence (Q99607 whole entry): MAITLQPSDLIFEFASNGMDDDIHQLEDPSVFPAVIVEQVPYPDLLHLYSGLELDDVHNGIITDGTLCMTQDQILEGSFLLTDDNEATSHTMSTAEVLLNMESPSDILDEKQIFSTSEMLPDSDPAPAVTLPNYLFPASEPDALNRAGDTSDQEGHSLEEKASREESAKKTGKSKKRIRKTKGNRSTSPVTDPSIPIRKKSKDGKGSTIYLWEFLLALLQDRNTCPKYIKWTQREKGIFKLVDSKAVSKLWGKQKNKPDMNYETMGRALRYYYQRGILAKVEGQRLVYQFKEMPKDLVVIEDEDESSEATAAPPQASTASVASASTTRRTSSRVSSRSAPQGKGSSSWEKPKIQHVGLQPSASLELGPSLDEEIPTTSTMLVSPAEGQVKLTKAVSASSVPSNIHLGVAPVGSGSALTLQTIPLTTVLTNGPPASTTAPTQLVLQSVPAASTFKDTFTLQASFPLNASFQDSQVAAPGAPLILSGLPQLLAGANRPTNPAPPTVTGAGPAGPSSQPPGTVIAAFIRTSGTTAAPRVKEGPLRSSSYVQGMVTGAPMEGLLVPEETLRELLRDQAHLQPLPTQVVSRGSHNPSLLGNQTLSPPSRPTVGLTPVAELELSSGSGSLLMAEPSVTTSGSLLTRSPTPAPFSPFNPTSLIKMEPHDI
In assay [4] the target is T1, ELK4 (Homo sapiens, UniProt P28324-2 1-405).
T1 sequence: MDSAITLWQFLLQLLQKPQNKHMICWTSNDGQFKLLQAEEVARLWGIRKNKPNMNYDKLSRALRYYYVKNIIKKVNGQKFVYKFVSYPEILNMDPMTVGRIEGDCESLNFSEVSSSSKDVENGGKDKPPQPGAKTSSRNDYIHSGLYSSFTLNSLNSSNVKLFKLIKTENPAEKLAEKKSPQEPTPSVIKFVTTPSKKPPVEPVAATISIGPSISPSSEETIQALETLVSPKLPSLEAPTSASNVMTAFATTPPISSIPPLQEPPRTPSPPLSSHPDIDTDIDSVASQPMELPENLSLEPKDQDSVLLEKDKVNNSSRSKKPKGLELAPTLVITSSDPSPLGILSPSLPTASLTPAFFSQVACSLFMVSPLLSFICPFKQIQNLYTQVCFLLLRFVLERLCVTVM
The settings on record: protein: recombinant; tags: N-terminal GST; dsDNA, one strand shown. The procedure, abridged: as §1

Assay [5] addresses T2, ETV2 (Homo sapiens, UniProt O00321 1-342).
T2 sequence: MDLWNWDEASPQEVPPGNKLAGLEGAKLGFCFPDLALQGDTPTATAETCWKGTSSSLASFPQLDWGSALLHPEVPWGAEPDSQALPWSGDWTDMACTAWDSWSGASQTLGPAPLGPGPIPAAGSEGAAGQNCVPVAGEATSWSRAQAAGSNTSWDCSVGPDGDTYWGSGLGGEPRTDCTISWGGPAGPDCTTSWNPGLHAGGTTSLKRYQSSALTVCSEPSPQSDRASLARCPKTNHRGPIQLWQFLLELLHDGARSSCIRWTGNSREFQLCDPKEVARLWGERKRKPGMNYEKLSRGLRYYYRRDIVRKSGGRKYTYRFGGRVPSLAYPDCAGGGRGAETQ
The settings on record: protein: recombinant; tags: N-terminal GST; dsDNA, one strand shown. The procedure, abridged:
as §1

The target in assay [6] is T3, ELF3 (Homo sapiens, UniProt P78545 1-371).
T3 sequence: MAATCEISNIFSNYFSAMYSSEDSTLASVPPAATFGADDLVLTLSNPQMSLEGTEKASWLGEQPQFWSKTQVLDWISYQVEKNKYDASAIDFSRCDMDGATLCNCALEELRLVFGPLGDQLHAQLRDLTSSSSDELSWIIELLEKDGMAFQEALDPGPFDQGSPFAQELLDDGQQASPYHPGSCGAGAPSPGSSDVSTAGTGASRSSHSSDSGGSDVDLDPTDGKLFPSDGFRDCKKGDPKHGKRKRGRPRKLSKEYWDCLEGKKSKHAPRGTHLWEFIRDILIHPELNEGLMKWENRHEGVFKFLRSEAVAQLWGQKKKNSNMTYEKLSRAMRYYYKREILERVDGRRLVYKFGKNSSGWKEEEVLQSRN
The settings on record: protein: recombinant; tags: N-terminal GST; dsDNA, one strand shown. The procedure, abridged:
as §1

Assay [7] concerns the target CRX (Homo sapiens, UniProt O43186 1-299). The settings on record: protein: recombinant; tags: N-terminal GST; dsDNA, one strand shown. The gist of the method: as §1
Assay [8] deals with ETV1 (Homo sapiens, UniProt P50549 1-477). The following applies: protein: recombinant; tags: N-terminal GST; dsDNA, one strand shown. The procedure, abridged: as §1
ETV1, sequence (P50549 whole entry): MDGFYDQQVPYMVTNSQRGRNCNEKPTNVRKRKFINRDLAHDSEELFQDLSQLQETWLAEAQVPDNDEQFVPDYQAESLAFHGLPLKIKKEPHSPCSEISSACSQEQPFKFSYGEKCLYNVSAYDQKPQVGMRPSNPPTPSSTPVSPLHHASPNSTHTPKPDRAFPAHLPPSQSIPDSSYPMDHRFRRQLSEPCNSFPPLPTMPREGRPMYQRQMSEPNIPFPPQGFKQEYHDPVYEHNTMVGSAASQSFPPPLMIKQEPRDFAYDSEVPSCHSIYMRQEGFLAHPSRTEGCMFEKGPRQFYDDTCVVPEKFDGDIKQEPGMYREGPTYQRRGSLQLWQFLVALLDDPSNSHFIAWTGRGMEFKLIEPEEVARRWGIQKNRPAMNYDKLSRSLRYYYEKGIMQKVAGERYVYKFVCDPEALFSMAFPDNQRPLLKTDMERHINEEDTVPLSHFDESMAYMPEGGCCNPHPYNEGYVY
The target in assay [9] is T4, FEV (Homo sapiens, UniProt Q99581 1-238).
T4 sequence: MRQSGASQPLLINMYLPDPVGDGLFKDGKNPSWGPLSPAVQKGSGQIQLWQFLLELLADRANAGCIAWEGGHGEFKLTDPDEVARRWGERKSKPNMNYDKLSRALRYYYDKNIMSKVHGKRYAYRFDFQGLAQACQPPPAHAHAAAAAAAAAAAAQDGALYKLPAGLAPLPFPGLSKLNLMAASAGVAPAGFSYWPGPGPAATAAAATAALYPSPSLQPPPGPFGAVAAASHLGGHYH
The settings on record: protein: recombinant; tags: N-terminal GST; dsDNA, one strand shown. The procedure, abridged:
as §1

HSF1, sequence (Q00613 whole entry): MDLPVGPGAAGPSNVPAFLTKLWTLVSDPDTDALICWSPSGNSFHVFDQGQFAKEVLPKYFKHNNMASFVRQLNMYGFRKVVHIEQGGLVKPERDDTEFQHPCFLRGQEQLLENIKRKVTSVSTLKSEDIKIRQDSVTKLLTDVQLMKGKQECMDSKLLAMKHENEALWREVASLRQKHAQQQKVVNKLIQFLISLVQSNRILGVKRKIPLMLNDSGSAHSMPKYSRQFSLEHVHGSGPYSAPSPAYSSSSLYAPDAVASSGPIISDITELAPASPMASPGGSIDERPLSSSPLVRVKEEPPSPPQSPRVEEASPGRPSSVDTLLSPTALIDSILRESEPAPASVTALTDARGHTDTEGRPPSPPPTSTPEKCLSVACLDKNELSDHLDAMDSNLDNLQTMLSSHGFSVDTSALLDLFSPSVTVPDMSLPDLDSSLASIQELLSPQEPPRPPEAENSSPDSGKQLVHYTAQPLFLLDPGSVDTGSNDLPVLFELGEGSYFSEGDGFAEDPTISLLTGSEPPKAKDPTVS
CRX, sequence (O43186 whole entry): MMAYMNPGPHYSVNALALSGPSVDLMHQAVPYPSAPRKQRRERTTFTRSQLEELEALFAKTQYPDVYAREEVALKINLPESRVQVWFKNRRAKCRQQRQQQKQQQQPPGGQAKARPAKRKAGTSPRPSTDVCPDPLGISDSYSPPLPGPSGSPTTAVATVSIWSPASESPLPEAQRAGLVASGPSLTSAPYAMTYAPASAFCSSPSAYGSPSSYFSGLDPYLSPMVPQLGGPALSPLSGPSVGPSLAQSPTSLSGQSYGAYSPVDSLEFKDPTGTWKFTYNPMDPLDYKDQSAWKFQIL
ETV5, sequence (P41161 whole entry, the tested form may be a part): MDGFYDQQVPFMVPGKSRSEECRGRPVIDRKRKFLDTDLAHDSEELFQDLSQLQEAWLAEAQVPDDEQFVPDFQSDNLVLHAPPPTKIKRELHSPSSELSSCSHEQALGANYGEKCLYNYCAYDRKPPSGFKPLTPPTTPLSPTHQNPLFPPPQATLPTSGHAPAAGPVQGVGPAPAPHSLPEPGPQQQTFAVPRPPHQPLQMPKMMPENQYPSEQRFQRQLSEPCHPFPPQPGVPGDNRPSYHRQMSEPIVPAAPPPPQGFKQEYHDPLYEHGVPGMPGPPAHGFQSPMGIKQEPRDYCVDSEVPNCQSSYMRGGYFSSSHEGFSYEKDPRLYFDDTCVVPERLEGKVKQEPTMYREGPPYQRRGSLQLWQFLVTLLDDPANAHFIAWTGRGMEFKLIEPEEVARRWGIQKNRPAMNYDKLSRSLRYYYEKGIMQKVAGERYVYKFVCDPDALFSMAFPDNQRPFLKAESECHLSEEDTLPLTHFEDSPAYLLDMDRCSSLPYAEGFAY

On to ATTGAA, for which the binding signal in [1] was 1.05 fold enrichment (6-mer frequency, TF over GST control); in assay [2] it was 1.01 fold enrichment (6-mer frequency, TF over GST control); in assay [3], 1.01 fold enrichment (6-mer frequency, TF over GST control); in [4], 1.06 fold enrichment (6-mer frequency, TF over GST control); in assay [5] it was 1 fold enrichment (6-mer frequency, TF over GST control); in assay [6], 1.07 fold enrichment (6-mer frequency, TF over GST control). Also, the binding signal in assay [7] was 1.06 fold enrichment (6-mer frequency, TF over GST control); in assay [8], 1.15 fold enrichment (6-mer frequency, TF over GST control).

Turning to TACATT, the binding signal in assay [9] is 1.19 fold enrichment (6-mer frequency, TF over GST control); in assay [1], 1.21 fold enrichment (6-mer frequency, TF over GST control); in assay [2] it was 1.25 fold enrichment (6-mer frequency, TF over GST control); in assay [3], 1.24 fold enrichment (6-mer frequency, TF over GST control); in assay [4], 1.09 fold enrichment (6-mer frequency, TF over GST control); in assay [5] it was 1.17 fold enrichment (6-mer frequency, TF over GST control). For the same sequence, the binding signal is 1.11 fold enrichment (6-mer frequency, TF over GST control) in assay [6]; 1.25 fold enrichment (6-mer frequency, TF over GST control) in [7]; 1.16 fold enrichment (6-mer frequency, TF over GST control) in [8].

On to CTTTAG, for which the binding signal in [9] was 1.18 fold enrichment (6-mer frequency, TF over GST control); in assay [1], 1.1 fold enrichment (6-mer frequency, TF over GST control); in assay [2], 1.37 fold enrichment (6-mer frequency, TF over GST control); in assay [3] it was 1.26 fold enrichment (6-mer frequency, TF over GST control); in assay [4], 1.15 fold enrichment (6-mer frequency, TF over GST control); in assay [5] it was 1.23 fold enrichment (6-mer frequency, TF over GST control). In addition, the binding signal was 1.34 fold enrichment (6-mer frequency, TF over GST control) in assay [6]; 1.51 fold enrichment (6-mer frequency, TF over GST control) in [7]; 1.24 fold enrichment (6-mer frequency, TF over GST control) in [8].

Consider ATTAGG, for which the binding signal was 1.01 fold enrichment (6-mer frequency, TF over GST control) in assay [9]; 1.11 fold enrichment (6-mer frequency, TF over GST control) in [1]; 1.57 fold enrichment (6-mer frequency, TF over GST control) in assay [2]; 1.07 fold enrichment (6-mer frequency, TF over GST control) in assay [3]; 1.06 fold enrichment (6-mer frequency, TF over GST control) in assay [4]; 1.05 fold enrichment (6-mer frequency, TF over GST control) in assay [5]. The binding signal is 1.04 fold enrichment (6-mer frequency, TF over GST control) in assay [6]; 2.38 fold enrichment (6-mer frequency, TF over GST control) in assay [7]; 1.01 fold enrichment (6-mer frequency, TF over GST control) in [8].

For the sequence TCAAAG, the binding signal is 1.1 fold enrichment (6-mer frequency, TF over GST control) in assay [9]; 1.08 fold enrichment (6-mer frequency, TF over GST control) in [1]; 1.17 fold enrichment (6-mer frequency, TF over GST control) in [2]; 1.14 fold enrichment (6-mer frequency, TF over GST control) in [3]; 1.21 fold enrichment (6-mer frequency, TF over GST control) in assay [4]; 1.03 fold enrichment (6-mer frequency, TF over GST control) in assay [5]. Besides, the binding signal in [6] is 1.16 fold enrichment (6-mer frequency, TF over GST control); in assay [7] it was 1.32 fold enrichment (6-mer frequency, TF over GST control); in assay [8], 1.13 fold enrichment (6-mer frequency, TF over GST control).

On to AAGCCC, for which the binding signal is 1.06 fold enrichment (6-mer frequency, TF over GST control) in assay [9]; 1.04 fold enrichment (6-mer frequency, TF over GST control) in assay [1]; 1.22 fold enrichment (6-mer frequency, TF over GST control) in [2]; 1.04 fold enrichment (6-mer frequency, TF over GST control) in [3]; 1.06 fold enrichment (6-mer frequency, TF over GST control) in assay [4]; 1.11 fold enrichment (6-mer frequency, TF over GST control) in [5]. The binding signal in assay [6] is 1.04 fold enrichment (6-mer frequency, TF over GST control); in [7], 1.54 fold enrichment (6-mer frequency, TF over GST control); in assay [8] it was 1.06 fold enrichment (6-mer frequency, TF over GST control).

Regarding AAATAG, the binding signal in assay [9] was 1.16 fold enrichment (6-mer frequency, TF over GST control); in [1] it was 1.2 fold enrichment (6-mer frequency, TF over GST control); in assay [2], 1.09 fold enrichment (6-mer frequency, TF over GST control); in [3], 1.02 fold enrichment (6-mer frequency, TF over GST control); in assay [4], 1.15 fold enrichment (6-mer frequency, TF over GST control); in [5], 1.06 fold enrichment (6-mer frequency, TF over GST control). In addition, the binding signal in [6] was 1.17 fold enrichment (6-mer frequency, TF over GST control); in assay [7] it was 1.11 fold enrichment (6-mer frequency, TF over GST control); in assay [8], 1.11 fold enrichment (6-mer frequency, TF over GST control).

For the origin of these results see article PMC7862700, “An all-to-all approach to the identification of sequence-specific readers for epigenetic DNA modifications on cytosine”.
